A short description of experiment [1]: qHTS assay to identify small molecule agonists of the constitutive androstane receptor (CAR) signaling pathway - cell viability counter screen (AID 1224836). Note: nearly all actives have a fitted effect of over 45% in size. Note: potency is the fitted concentration of half-maximal effect. The gist of the method: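 23 h treatment, 37 C, 5% CO2. Cell line: HepG2 stably expressing hCAR with a CYP2B6-2.2kb construct. Co-treatment: PK11195, 0.75 uM final. Read-out: CellTiter-Fluor fluorescence intensity.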
(In qHTS, concentration-response curves come from the screen itself.)

Experiment [2] addresses Nuclear receptor subfamily 1 group I member 3 (Homo sapiens) (UniProt Q14994). Put plainly: qHTS assay to identify small molecule antagonists of the constitutive androstane receptor (CAR) signaling pathway (AID 1224838).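 Note: HepG2 cells stably expressing hCAR with CYP2B6 luciferase reporter stimulated by CITCO; nearly all actives have a fitted effect of over 40% in size.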 Note: potency is the fitted concentration of half-maximal effect. The essentials:
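Quantitative HTS in double-stable HepG2-CYP2B6-hCAR cells. After 4 h plating, cells get compound (15 concentrations) and CITCO at 50 nM final, incubate 24 h at 37 C, then ONE-Glo luminescence is read.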

The target is the same in experiment [3]. Put plainly: qHTS assay to identify small molecule agonists of the constitutive androstane receptor (CAR) signaling pathway (AID 1224839).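 For activation: HepG2 cells stably carrying human CAR and a CYP2B6 luciferase reporter.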 Note: nearly all actives have a fitted effect of over 15% in size. Note: potency is the fitted concentration of half-maximal effect. The essentials:
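Compounds tested at 15 concentrations on HepG2 cells stably harbouring hCAR and CYP2B6-2.2kb reporter constructs, co-treated with PK11195 (0.75 uM final), 24 h at 37 C; luminescent reporter signal quantified.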

Experiment [4] in a line: qHTS assay to identify small molecule antagonists of the estrogen related receptor signaling pathway with the pleiotropic PPARgamma coactivator (PGC) from Tox21 10K library (AID 1224841; call rule not given here; note: actives are mostly falling curves and most rising ones were filed inactive; nearly all actives have a fitted effect of over 50% in size; note: potency is the fitted concentration of half-maximal effect). The gist of the method: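 Compound exposure ran 18 hours at 37 C in PGC/ERR cells (2,000/well) that had first rested 6 hours in a 37 C/5% CO2 incubator. Luciferase activity was then detected with One-Glo after a 30-minute room-temperature step.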

The nature of experiment [5]: qHTS assay to identify small molecule agonists of the estrogen related receptor signaling pathway with the pleiotropic PPARgamma coactivator (PGC) from Tox21 10K library (AID 1224842). Note: nearly all actives have a fitted effect of over 15% in size. Note: potency is the fitted concentration of half-maximal effect. The gist of the method:
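Luminescence from One-Glo (30 min, room temperature) measured after PGC/ERR cells had 18 h at 37 C with pinned compound (23 nL in DMSO). Cells had been seeded at 2,000 per well and pre-incubated 6 h.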

For experiment [6], the target named is Thyrotropin receptor (Homo sapiens) (UniProt P16473). Briefly: qHTS assay to identify small molecule agonists of the thyroid stimulating hormone receptor (TSHR) signaling pathway (AID 1224843; calls by dose curve; note: nearly all actives have a fitted effect of over 45% in size). The essentials: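 Screening of the Tox21 10K collection used HEK293 cells engineered with TSHR at 800 cells per well. After a 30-min room-temperature compound exposure, HTRF cAMP reagents were added and fluorescence recorded 1 h later.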

Experiment [7] in a line: qHTS assay to identify small molecule agonists of the hypoxia (HIF-1) signaling pathway - cell viability counter screen (AID 1224844; calls by dose curve; note: nearly all actives have a fitted effect of over 50% in size; note: potency is the fitted concentration of half-maximal effect). The gist of the method:
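Luminescent ATP content (CellTiter-Glo, 30 min, room temperature) served as the viability measure in HRE-bla ME-180 cells exposed to compounds for 17 hrs in low-serum medium (0.5% dialyzed FBS).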

The nature of experiment [8]: qHTS assay to identify small molecule agonists of the hypoxia (HIF-1) signaling pathway (AID 1224846; active = well fitted activation curve with a large enough effect in the signal ratio in the repeat runs, not every such curve was filed as active; the % refers to the signal ratio). The essentials:
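Measured by blue/green FRET after loading CCF4-AM: beta-lactamase expressed from a hypoxia response element in ME-180 cells. Test agents were delivered in DMSO and left 17 hrs; cells had been plated 5 hrs earlier in low-serum (0.5% dialyzed FBS) medium.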

The nature of experiment [9]: qHTS assay to identify small molecule agonists of H2AX - cell viability counter screen (AID 1224847; calls by dose curve; note: nearly all actives have a fitted effect of over 30% in size; note: potency is the fitted concentration of half-maximal effect). The essentials:
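Compounds tested at 15 concentrations were incubated 3 hr at 37C with wild-type CHO-K1 cells; cellular ATP-based luminescence (CellTiter-Glo) indicated viability.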

The nature of experiment [10]: qHTS assay to identify small molecule antagonists of the estrogen related receptor (ERR) signaling pathway from Tox21 library (AID 1224848). Note: nearly all actives have a fitted effect of over 50% in size. Note: potency is the fitted concentration of half-maximal effect. The essentials: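 Antagonist-mode screen of the Tox21 10K library in an NTP-provided ERR reporter cell line; 18 h compound exposure at 37 C, luminescence measured with ONE-Glo.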
A short description of experiment [11]: qHTS assay to identify small molecule agonists of the estrogen related receptor (ERR) signaling pathway from Tox21 library (AID 1224849; calls by dose curve; note: nearly all actives have a fitted effect of over 15% in size). The following applies: ERR reporter cell line, ONE-Glo luciferase, 18 h. The essentials: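 We plated ERR reporter cells, waited 6 h, added compounds in DMSO by pin tool and incubated them 18 h at 37 C. ONE-Glo was then added and luminescence read after 30 min.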

Experiment [12] can be described thus: qHTS RealTime-Glo MT Cell Viability Assay in HepG2 cells - 24 hour (AID 1224867). Note: nearly all actives have a fitted effect of over 50% in size. Note: potency is the fitted concentration of half-maximal effect. The gist of the method: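 HepG2 suspension premixed with RealTime-Glo reagents is plated at 600 cells per well and left 5 h at 37 C/5% CO2. Compounds in DMSO then go in, and bioluminescence reflecting viable cell number is recorded over 40 h.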
Experiment [13] is described as follows: qHTS RealTime-Glo MT Cell Viability Assay in HEK293 cells - 32 hour (AID 1224868). Note: nearly all actives have a fitted effect of over 50% in size. Note: potency is the fitted concentration of half-maximal effect. The gist of the method: (§1)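 Reads taken at 0, 8, 16, 24, 32 and 40 h from the same wells. HEK293 cells (600/well) carried RealTime-Glo reagents from seeding, with compound added after a 5 h settle at 37 C.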
Experiment [14] is described as follows: A CellTox Green Cytotoxicity Assay to monitor cytotoxicity in HEK293 cells - 0 hour (AID 1224869). Note: nearly all actives have a fitted effect of over 50% in size. The gist of the method:
(§2)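 Each value comes from one timepoint of a single continuous run in which HEK293 cells with CellTox Green were exposed to compound for up to 40 h at 37 C, dye fluorescence rising with cell death.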

Experiment [15] can be described thus: qHTS RealTime-Glo MT Cell Viability Assay in HepG2 cells - 40 hour (AID 1224870). Note: nearly all actives have a fitted effect of over 50% in size. Note: potency is the fitted concentration of half-maximal effect. The gist of the method: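 Real-time viability: cells seeded at 600 per well together with NanoLuc and cell-permeant prosubstrate, compounds added after 5 h incubation. Luminescence tracked at 0, 8, 16, 24, 32 and 40 h of exposure.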
Experiment [16] in a line: A CellTox Green Cytotoxicity Assay to monitor cytotoxicity in HEK293 cells - 40 hour (AID 1224871). Note: nearly all actives have a fitted effect of over 45% in size. Note: potency is the fitted concentration of half-maximal effect. The essentials:
as §2

A short description of experiment [17]: qHTS assay to identify small molecule antagonists of the estrogen related receptor signaling pathway with the pleiotropic PPARgamma coactivator (PGC) from Tox21 10K library - cell viability counter screen (AID 1224840; active = well fitted cell-killing curve with a large enough effect in the repeat runs, not every such curve was filed as active; note: nearly all actives have a fitted effect of over 40% in size; note: potency is the fitted concentration of half-maximal effect). The essentials:
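Compounds in DMSO, alongside positive and negative controls, were pinned onto PGC/ERR cells (2,000 per well). Exposure lasted 17.5 hours at 37 C, followed by a 30-minute CellTiter-Fluor incubation and fluorescence reading.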

Experiment [18] can be described thus: qHTS RealTime-Glo MT Cell Viability Assay in HEK293 cells - 16 hour (AID 1224872). Note: nearly all actives have a fitted effect of over 50% in size. Note: potency is the fitted concentration of half-maximal effect. The gist of the method:
as §1

A short description of experiment [19]: qHTS assay to identify small molecule antagonists of the constitutive androstane receptor (CAR) signaling pathway - cell viability counter screen (AID 1224837). Note: nearly all actives have a fitted effect of over 45% in size. The gist of the method:
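Fluorescence from CellTiter-Fluor served as the viability signal. Human hepatoma HepG2 cells stably bearing hCAR and CYP2B6-2.2kb received compound plus CITCO (50 nM final) for 23 hr.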

The nature of experiment [20]: qHTS assay to identify small molecule agonists of H2AX (AID 1224845; active = well fitted activation curve with a large enough effect in the signal ratio in the repeat runs, not every such curve was filed as active; the % refers to the signal ratio; note: potency is the fitted concentration of half-maximal effect). The essentials: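 Phospho-H2AX Ser139 measured by HTRF (ex 320 nm; em 665 and 620 nm) after 24 hr antibody incubation. Compounds, 15 concentrations, 0.76% DMSO, were applied to CHO-K1 cells for 3hr at 37C before lysis.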

SMILES strings stand for the structures. Where “and” joins values, the source holds several entries; their conditions need not be identical. Identical values can stand only once. Results filed as inconclusive are left out. More than one record can exist for a structure, and the calls need not agree. Calls of active or inactive are those of the source. Unless noted, calls come from the whole dose curve; as a rule, active = well fitted curve in the direction sought with a large enough effect in the repeat runs; inconclusive = weak or mixed curves; inactive = no such curve, though single readings can be large; an effect the other way counts as inactive or inconclusive.
% is set by controls: 0 for no effect and ±100 for the full control effect.

Chain of Nuclear receptor subfamily 1 group I member 3 (Homo sapiens) (Q14994 whole entry, looked up): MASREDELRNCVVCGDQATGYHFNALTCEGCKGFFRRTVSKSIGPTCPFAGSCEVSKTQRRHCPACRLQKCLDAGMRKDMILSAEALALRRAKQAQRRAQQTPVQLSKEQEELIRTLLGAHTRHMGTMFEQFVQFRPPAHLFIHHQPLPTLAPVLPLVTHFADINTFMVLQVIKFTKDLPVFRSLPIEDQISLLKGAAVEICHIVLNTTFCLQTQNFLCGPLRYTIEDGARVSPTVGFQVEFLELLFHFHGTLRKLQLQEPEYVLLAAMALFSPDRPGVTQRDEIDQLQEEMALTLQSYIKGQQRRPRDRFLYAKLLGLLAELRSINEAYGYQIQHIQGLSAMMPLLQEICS
Chain of Thyrotropin receptor (Homo sapiens) (P16473 whole entry, looked up): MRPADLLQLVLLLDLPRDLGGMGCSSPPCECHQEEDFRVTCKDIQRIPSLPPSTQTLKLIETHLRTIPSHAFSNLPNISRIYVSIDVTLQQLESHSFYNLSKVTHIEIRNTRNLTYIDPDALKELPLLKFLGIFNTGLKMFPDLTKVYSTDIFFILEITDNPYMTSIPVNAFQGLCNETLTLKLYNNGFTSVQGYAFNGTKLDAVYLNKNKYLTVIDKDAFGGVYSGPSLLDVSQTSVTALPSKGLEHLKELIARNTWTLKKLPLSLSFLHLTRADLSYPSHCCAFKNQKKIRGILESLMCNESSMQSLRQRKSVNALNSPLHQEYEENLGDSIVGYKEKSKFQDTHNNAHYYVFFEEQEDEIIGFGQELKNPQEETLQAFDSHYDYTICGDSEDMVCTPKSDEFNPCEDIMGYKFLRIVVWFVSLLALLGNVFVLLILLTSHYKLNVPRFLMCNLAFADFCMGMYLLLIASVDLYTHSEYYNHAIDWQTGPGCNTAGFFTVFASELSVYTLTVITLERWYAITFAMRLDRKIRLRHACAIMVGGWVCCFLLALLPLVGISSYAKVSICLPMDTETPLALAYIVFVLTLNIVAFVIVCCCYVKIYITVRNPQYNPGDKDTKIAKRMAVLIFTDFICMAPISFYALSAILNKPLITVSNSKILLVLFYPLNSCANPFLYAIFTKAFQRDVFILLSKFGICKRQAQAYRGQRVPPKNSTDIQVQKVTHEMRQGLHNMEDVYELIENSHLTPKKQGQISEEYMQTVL

Take `CCCOC(=O)c1cc(O)c(O)c(O)c1`: the Potency entry in [1], in experiment [2], in [4], in [6], in experiment [7] and in [8] was “inactive” in each case. Besides, the Potency entry in [9], in [12], in experiment [14], in [15] and in experiment [16] was “inactive” each time. The Potency result is “inactive and 19.3 µM (active)” in [3]; 4.31 µM (active) in [5]; 48.3 µM (active) and 54.5 µM (active) in experiment [10]; 38.9 µM (active) in experiment [13]. Moreover, the activity change, positive = activation in experiment [11] (at 92.4 µM (top of the series)) is -50.8% (inactive) and -46.2% (inactive).
Take `CN(C)c1ccc(C(=C2C=CC(=[N+](C)C)C=C2)c2ccccc2)cc1`: the Potency in [1] was 11.9 µM (active) [middle of 4 runs]; in experiment [2], 4.73 µM (active) [middle of 4 runs]; in [17], 3.44 µM (active) and 6.68 µM (active) and 4.73 µM (active); in experiment [7], 11 µM (active) and 5.35 µM (active); in [10] it was 596 nM (active) [middle of 4 runs]; in [12], 11 µM (active) and 8.49 µM (active) and 7.56 µM (active). The Potency is 2.13 µM (active) [middle of 4 runs] in experiment [13]; 17.4 µM (active) and 9.52 µM (active) and 10.7 µM (active) in experiment [16]; 3.01 µM (active) [middle of 4 runs] in experiment [18]. In addition, the Potency result in experiment [3] and in experiment [14] was “inactive” throughout. In addition, the activity change, positive = activation in experiment [11] (at 42.5 µM (top of the series)) is -66.6% (inactive) and -76.7% (inactive) and -71.5% (inactive); in experiment [11] (at 92.4 µM (top of the series)) it was -71.3% (inactive).
For the compound `Oc1ccc(Cl)cc1Cc1cc(Cl)ccc1O`, the Potency result in [1], in [19], in experiment [6], in experiment [20], in experiment [14] and in [16] was “inactive” in each case. In addition, the Potency is 24.8 µM (active) in experiment [17]; 54.9 µM (active) and inactive in experiment [7]; 51.4 µM (active) and 31.8 µM (active) in experiment [9]; 19.8 µM (active) and 49 µM (active) in experiment [13]; 49.9 µM (active) in [15]; 22.3 µM (active) in experiment [18].
As to `COc1ccc(COC(C)=O)cc1`, the Potency entry in experiment [1], in experiment [2], in [3], in experiment [17], in experiment [4] and in experiment [6] was “inactive” throughout. Besides, the Potency entry in experiment [7], in experiment [20], in experiment [8], in [9], in [10] and in experiment [12] was “inactive” in each case. The Potency result in experiment [13], in experiment [14], in [15], in [16] and in experiment [18] was “inactive” in each case. In experiment [11] (at 92.4 µM (top of the series)), the activity change, positive = activation is 0.212% (inactive) and 1.93% (inactive).
Turning to `CCCCCCCCCCCCc1ccccc1O`, the Potency entry in experiment [1] and in experiment [14] was “inactive” each time. Also, the Potency is 30.6 µM (active) in experiment [2]; 4.79 µM (active) and 4.33 µM (active) in [3]; “inactive and 48.6 µM (active)” in experiment [17]; 55.9 µM (active) and 40.1 µM (active) in experiment [20]; 55.9 µM (active) and 40.1 µM (active) in experiment [9]; “inactive and 38.9 µM (active)” in experiment [12]. The Potency in [13] was 48.3 µM (active) and 49 µM (active); in experiment [15], “inactive and 49 µM (active)”; in [16], 43.1 µM (active) and 34.7 µM (active); in experiment [18] it was 43.1 µM (active) and 43.6 µM (active).
`CN(C)c1ccc2nc3ccc(=[N+](C)C)cc-3sc2c1`: the Potency in experiment [1] was 24.3 µM (active) and 13.3 µM (active); in [3] it was 1.54 µM (active) and 750 nM (active); in [17], 2.62 µM (active) and 7.7 µM (active); in [4] it was 1.86 µM (active) and 1.93 µM (active) and 2.66 µM (active); in experiment [9], 21.7 µM (active) and 45 µM (active) and 43.8 µM (active); in experiment [10], 739 nM (active) and 433 nM (active) and 473 nM (active). The Potency in experiment [12] is 16.7 µM (active) and 12.3 µM (active) and 19 µM (active); in experiment [13] it was 1.87 µM (active) and 1.74 µM (active) and 2.68 µM (active); in experiment [15] it was 21 µM (active) and 12.3 µM (active) and 23.9 µM (active); in [18], 2.97 µM (active) and 3.09 µM (active) and 2.68 µM (active). The Potency result in experiment [2], in experiment [5], in experiment [14] and in [16] was “inactive” each time. Besides, the activity change, positive = activation in experiment [11] (at 42.5 µM (top of the series)) is -59.7% (inactive) and -55.3% (inactive); in [11] (at 92.4 µM (top of the series)), -71.3% (inactive).
